Results from paper PMC4081100, “A DNA-binding-site landscape and regulatory network analysis for NAC transcription factors in Arabidopsis thaliana”.

Experiments:
Assay in all cases: universal protein binding microarray (PBM); transcription factors of Arabidopsis thaliana; high values mean tight binding
Settings in all cases: protein: recombinant; tags: GST; chain copies: 2; dsDNA, one strand shown
GST-ANAC092(1-176) = target: T1, GST-ANAC092(1-176) (Arabidopsis thaliana, UniProt Q9FKA0 1-176)
T1 sequence: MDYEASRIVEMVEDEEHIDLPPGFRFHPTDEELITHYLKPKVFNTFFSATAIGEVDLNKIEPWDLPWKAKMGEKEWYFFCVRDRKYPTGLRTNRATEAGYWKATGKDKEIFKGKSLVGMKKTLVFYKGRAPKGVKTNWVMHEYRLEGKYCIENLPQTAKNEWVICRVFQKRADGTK
Procedure, shortened: (§1)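 Protein amounts were determined by A280 or anti-GST western blot after glutathione–Sepharose 4B purification of GST-tagged proteins induced in cells, with zinc acetate included for zinc-finger proteins. Duplicate runs at 200 to 500 nM final were done on custom all-10-mer Agilent 4 × 180K arrays made double-stranded by primer extension. The normalised enrichment score (E-score) over gapped and ungapped 8-mers is the measure of binding.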

GST-NTL6(1-168) = GST-NTL6(1-168) (Arabidopsis thaliana, UniProt Q9SCK6 1-168)
Procedure, shortened: as §1

GST-ANAC019 NAC domain = target: T2, GST-ANAC019 NAC domain (Arabidopsis thaliana, UniProt Q9C932 14-162)
T2 sequence: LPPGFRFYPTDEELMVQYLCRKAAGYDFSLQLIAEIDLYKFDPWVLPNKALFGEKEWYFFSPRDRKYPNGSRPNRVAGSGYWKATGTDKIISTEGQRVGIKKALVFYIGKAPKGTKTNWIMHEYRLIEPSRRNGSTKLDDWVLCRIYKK
Procedure, shortened: as §1

GST-ANAC055(1-171) = target: T3, GST-ANAC055(1-171) (Arabidopsis thaliana, UniProt Q9LDY8 1-171)
T3 sequence: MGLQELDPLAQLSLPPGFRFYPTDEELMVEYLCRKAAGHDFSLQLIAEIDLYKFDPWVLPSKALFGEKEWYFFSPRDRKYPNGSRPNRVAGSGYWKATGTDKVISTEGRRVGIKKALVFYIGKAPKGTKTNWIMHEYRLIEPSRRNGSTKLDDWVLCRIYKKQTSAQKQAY
Procedure, shortened: as §1

GST-ATAF1 NAC domain = target: T4, GST-ATAF1 NAC domain (Arabidopsis thaliana, UniProt Q39013 7-158)
T4 sequence: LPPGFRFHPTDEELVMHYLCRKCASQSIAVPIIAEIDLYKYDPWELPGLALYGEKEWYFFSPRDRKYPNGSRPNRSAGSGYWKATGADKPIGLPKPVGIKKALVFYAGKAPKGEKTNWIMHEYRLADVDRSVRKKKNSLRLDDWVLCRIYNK
Procedure, shortened: as §1

[1] = target: T5, GST-ANAC092(1-285) full length (Arabidopsis thaliana, UniProt Q9FKA0 1-285)
T5 sequence: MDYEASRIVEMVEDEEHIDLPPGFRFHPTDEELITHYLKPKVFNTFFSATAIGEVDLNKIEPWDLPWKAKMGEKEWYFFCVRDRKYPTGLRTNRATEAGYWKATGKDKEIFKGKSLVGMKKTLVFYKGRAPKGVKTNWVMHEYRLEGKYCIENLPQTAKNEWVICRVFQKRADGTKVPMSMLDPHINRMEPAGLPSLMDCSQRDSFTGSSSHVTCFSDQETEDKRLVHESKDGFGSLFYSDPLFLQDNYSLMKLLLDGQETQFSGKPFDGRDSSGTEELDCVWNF
Procedure, shortened: as §1

GST-NST2(1-184) = target: T6, GST-NST2(1-184) (Arabidopsis thaliana, UniProt Q9M274 1-184)
T6 sequence: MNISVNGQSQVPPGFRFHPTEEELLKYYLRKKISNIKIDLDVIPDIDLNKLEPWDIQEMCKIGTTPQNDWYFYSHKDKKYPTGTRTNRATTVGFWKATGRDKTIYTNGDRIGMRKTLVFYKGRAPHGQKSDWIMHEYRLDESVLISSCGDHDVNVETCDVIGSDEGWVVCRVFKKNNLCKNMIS
Procedure, shortened: as §1

GST-NTL8 NAC domain = target: T7, GST-NTL8 NAC domain (Arabidopsis thaliana, UniProt Q9XIN7 14-156)
T7 sequence: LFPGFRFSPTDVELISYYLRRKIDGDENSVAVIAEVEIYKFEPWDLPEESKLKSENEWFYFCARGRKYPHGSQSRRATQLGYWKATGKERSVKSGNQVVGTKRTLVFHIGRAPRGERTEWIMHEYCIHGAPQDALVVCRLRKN
Procedure, shortened: as §1

GST-SND1(1-203) = target: T8, GST-SND1(1-203) (Arabidopsis thaliana, UniProt Q9LPI7 1-203)
T8 sequence: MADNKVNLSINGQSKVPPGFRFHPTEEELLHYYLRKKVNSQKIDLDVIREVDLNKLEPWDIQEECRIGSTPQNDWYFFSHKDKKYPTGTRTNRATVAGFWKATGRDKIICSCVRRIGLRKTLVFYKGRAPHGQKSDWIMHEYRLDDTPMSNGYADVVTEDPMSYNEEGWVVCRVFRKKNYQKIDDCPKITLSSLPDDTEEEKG
Procedure, shortened: as §1

GST-VND3 NAC domain = target: T9, GST-VND3 NAC domain (Arabidopsis thaliana, UniProt Q9FH59 12-162)
T9 sequence: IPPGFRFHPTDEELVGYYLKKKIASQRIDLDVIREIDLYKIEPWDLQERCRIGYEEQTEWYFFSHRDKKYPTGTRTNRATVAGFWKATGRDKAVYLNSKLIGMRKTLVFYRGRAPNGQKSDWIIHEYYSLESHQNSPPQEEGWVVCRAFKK
Procedure, shortened: as §1

GST-VND7 NAC domain = target: T10, GST-VND7 NAC domain (Arabidopsis thaliana, UniProt Q9C8W9 9-158)
T10 sequence: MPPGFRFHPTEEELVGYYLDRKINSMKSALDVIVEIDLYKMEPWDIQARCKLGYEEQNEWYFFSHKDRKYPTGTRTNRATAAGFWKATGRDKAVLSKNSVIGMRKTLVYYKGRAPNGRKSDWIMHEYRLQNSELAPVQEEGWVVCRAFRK
Procedure, shortened: as §1

GST-NAP(1-166) = target: T11, GST-NAP(1-166) (Arabidopsis thaliana, UniProt O49255 1-166)
T11 sequence: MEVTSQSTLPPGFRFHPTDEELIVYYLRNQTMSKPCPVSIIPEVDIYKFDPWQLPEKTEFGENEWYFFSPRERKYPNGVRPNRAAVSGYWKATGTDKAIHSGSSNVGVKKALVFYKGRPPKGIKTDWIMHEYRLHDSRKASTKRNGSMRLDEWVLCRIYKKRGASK
Procedure, shortened: as §1

Chain of GST-NTL6(1-168) (Q9SCK6 1-168): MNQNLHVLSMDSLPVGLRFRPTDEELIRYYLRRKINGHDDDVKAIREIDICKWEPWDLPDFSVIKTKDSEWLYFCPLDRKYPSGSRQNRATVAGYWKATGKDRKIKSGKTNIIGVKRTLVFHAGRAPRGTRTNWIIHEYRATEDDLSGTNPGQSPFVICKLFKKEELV

Sequence	binding signal (GST-ANAC092(1-176)) [E-score]	binding signal (GST-NTL6(1-168)) [E-score]	binding signal (GST-ANAC019 NAC domain) [E-score]	binding signal (GST-ANAC055(1-171)) [E-score]	binding signal (GST-ATAF1 NAC domain) [E-score]	binding signal [1] [E-score]	binding signal (GST-NST2(1-184)) [E-score]	binding signal (GST-NTL8 NAC domain) [E-score]	binding signal (GST-SND1(1-203)) [E-score]	binding signal (GST-VND3 NAC domain) [E-score]	binding signal (GST-VND7 NAC domain) [E-score]	binding signal (GST-NAP(1-166)) [E-score]
GAAGTAAA	0.214	0.409	0.0501	0.107	0.211	0.305	0.224	0.222	0.329	0.179	0.18	–
TATCGTAA	0.2	0.146	–	0.0984	0.188	0.337	0.282	–	0.418	0.143	0.236	0.0786
ACCTTAAC	0.126	0.415	–	0.156	0.155	0.147	0.154	0.16	0.13	0.156	0.077	–
GTAGCGTA	0.427	0.111	–	0.205	0.288	0.47	0.381	–	0.489	0.239	0.267	0.27
ATACGCTA	0.451	0.0936	–	0.223	0.187	0.466	0.331	–	0.458	0.163	0.182	0.155
TACCTTAA	0.193	0.42	–	0.0879	0.131	0.26	0.149	0.298	0.291	0.16	0.0949	–
TTAAGCAA	0.357	0.471	–	0.133	0.133	0.356	0.334	0.252	0.473	0.198	0.227	–
